This is an account of results in publication PMC9838217, “Structure of SALL4 zinc finger domain reveals link between AT-rich DNA binding and Okihiro syndrome”.

Holding throughout (experiment): HT-SELEX; high values mean tight binding
What all share (details): protein: recombinant; vector His6-GST; dsDNA, one strand shown

The target in assay [1] is T1, SALL4 ZFC4 WT (HT-SELEX) (Mus musculus, UniProt Q8BX22 870-940).
T1 sequence: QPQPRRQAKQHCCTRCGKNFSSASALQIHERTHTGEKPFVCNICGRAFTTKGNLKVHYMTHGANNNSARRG
An outline of the steps:
(§1)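 Residues 870–940 of mouse SALL4, forming zinc finger cluster 4, were expressed recombinantly, purified, and 1 µg was incubated with library DNA (1.5 µg first cycle, 200 ng later) in 100 µl of 10 mM Tris–HCl pH 7.5, 50 mM NaCl, poly(dI-dC) and DTT for 10 min at room temperature. Washed Ni2+ bead-captured complexes were PCR-amplified and reselected for up to 6 cycles in triplicate, and the products were sequenced on MiSeq and scanned for 6-mers. Binding signal is the fold change in each canonical k-mer's read fraction compared with the initial random library.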

Assay [2] addresses T2, SALL4 ZFC4 R900W (HT-SELEX) (Mus musculus, UniProt Q8BX22 870-940, R900W).
T2 sequence: T1 sequence with R31W
The procedure, abridged: as §1

For assay [3], the target named is T3, SALL4 ZFC4 G921D (HT-SELEX) (Mus musculus, UniProt Q8BX22 870-940, G921D).
T3 sequence: T1 sequence with G52D
An outline of the steps:
as §1

Substitutions are numbered along the chain they refer to.

With GATTAA, the binding signal in assay [1] came to 2.07 ± 0.127 fold-change vs cycle 0; in assay [2] it was 1.99 ± 0.123 fold-change vs cycle 0; in assay [3] it was 1.77 ± 0.188 fold-change vs cycle 0.

CAAAAC: the binding signal was determined as 0.936 ± 0.0391 fold-change vs cycle 0 in assay [1], 1.06 ± 0.0573 fold-change vs cycle 0 in assay [2] and 1.08 ± 0.0366 fold-change vs cycle 0 in assay [3].

Take ATACTA: the figures for the binding signal in assay [1], in assay [2] and in assay [3] were 2.04 ± 0.115 fold-change vs cycle 0, 2.07 ± 0.172 fold-change vs cycle 0 and 1.84 ± 0.179 fold-change vs cycle 0, respectively.

On to ATTAGA, for which the values for the binding signal in assay [1], in assay [2] and in assay [3] were 2.12 ± 0.0407 fold-change vs cycle 0, 2.08 ± 0.0537 fold-change vs cycle 0 and 1.85 ± 0.125 fold-change vs cycle 0, respectively.

GGTGTA: the binding signal is 0.751 ± 0.0241 fold-change vs cycle 0 in assay [1], 0.855 ± 0.0293 fold-change vs cycle 0 in assay [2] and 0.889 ± 0.0301 fold-change vs cycle 0 in assay [3].

In the case of AACTTA, the figures for the binding signal in assay [1], in assay [2] and in assay [3] were 2.13 ± 0.126 fold-change vs cycle 0, 2.11 ± 0.126 fold-change vs cycle 0 and 1.89 ± 0.231 fold-change vs cycle 0, respectively.

With GTGAGA, the binding signal was 0.859 ± 0.0299 fold-change vs cycle 0 in assay [1], 0.971 ± 0.0233 fold-change vs cycle 0 in assay [2] and 0.986 ± 0.0119 fold-change vs cycle 0 in assay [3].

Turning to ACCTGC, the binding signal in assay [1] is 0.368 ± 0.0272 fold-change vs cycle 0; in assay [2] it was 0.391 ± 0.01 fold-change vs cycle 0; in assay [3], 0.516 ± 0.075 fold-change vs cycle 0.

In the case of CTATAA, the binding signal stood at 2.19 ± 0.104 fold-change vs cycle 0 in assay [1], 1.95 ± 0.0822 fold-change vs cycle 0 in assay [2] and 1.74 ± 0.119 fold-change vs cycle 0 in assay [3].

For the sequence AACGGT, the binding signal in assay [1] worked out at 0.689 ± 0.0523 fold-change vs cycle 0; in assay [2], 0.7682 ± 0.0076 fold-change vs cycle 0; in assay [3], 0.832 ± 0.0229 fold-change vs cycle 0.

Take CACTTA: the results for the binding signal in assay [1], in assay [2] and in assay [3] were 1.34 ± 0.0677 fold-change vs cycle 0, 1.46 ± 0.0563 fold-change vs cycle 0 and 1.38 ± 0.0979 fold-change vs cycle 0, respectively.

In the case of AAGACT, the binding signal in assay [1] was 1.29 ± 0.0445 fold-change vs cycle 0; in assay [2], 1.49 ± 0.0431 fold-change vs cycle 0; in assay [3], 1.4 ± 0.0897 fold-change vs cycle 0.

CAAGTA: the binding signal in assay [1] came out at 1.28 ± 0.0466 fold-change vs cycle 0; in assay [2], 1.42 ± 0.0751 fold-change vs cycle 0; in assay [3] it was 1.34 ± 0.0943 fold-change vs cycle 0.

On to GTCGAA, for which the binding signal in assay [1] worked out at 0.506 ± 0.0326 fold-change vs cycle 0; in assay [2] it was 0.599 ± 0.0193 fold-change vs cycle 0; in assay [3], 0.7 ± 0.0299 fold-change vs cycle 0.

With CCGAAA, the binding signal is 0.495 ± 0.0231 fold-change vs cycle 0 in assay [1], 0.559 ± 0.0265 fold-change vs cycle 0 in assay [2] and 0.66 ± 0.0717 fold-change vs cycle 0 in assay [3].

On to AGTCAC, for which the binding signal came to 0.789 ± 0.043 fold-change vs cycle 0 in assay [1], 0.9321 ± 0.00858 fold-change vs cycle 0 in assay [2] and 0.975 ± 0.0241 fold-change vs cycle 0 in assay [3].

As for AACCCT, the binding signal in assay [1] came out at 0.85 ± 0.042 fold-change vs cycle 0; in assay [2], 0.958 ± 0.0297 fold-change vs cycle 0; in assay [3], 0.971 ± 0.0387 fold-change vs cycle 0.

For CGTCTC, the figures for the binding signal in assay [1], in assay [2] and in assay [3] were 0.379 ± 0.0073 fold-change vs cycle 0, 0.467 ± 0.0242 fold-change vs cycle 0 and 0.574 ± 0.0434 fold-change vs cycle 0, respectively.

Take CTTTCC: the binding signal is 0.771 ± 0.025 fold-change vs cycle 0 in assay [1], 0.935 ± 0.0213 fold-change vs cycle 0 in assay [2] and 0.967 ± 0.0233 fold-change vs cycle 0 in assay [3].

As to CCGTAG, the binding signal in assay [1] worked out at 0.35 ± 0.01 fold-change vs cycle 0; in assay [2] it was 0.427 ± 0.0139 fold-change vs cycle 0; in assay [3] it was 0.516 ± 0.0548 fold-change vs cycle 0.

On to ATCGAA, for which the binding signal in assay [1] stood at 1.17 ± 0.0408 fold-change vs cycle 0; in assay [2] it was 1.16 ± 0.0416 fold-change vs cycle 0; in assay [3] it was 1.2 ± 0.0145 fold-change vs cycle 0.

Regarding CACTGA, the binding signal in assay [1] was 0.799 ± 0.0339 fold-change vs cycle 0; in assay [2] it was 0.912 ± 0.0516 fold-change vs cycle 0; in assay [3] it was 0.949 ± 0.00436 fold-change vs cycle 0.

TAGCGA: the binding signal in assay [1] was 0.54 ± 0.0286 fold-change vs cycle 0; in assay [2], 0.613 ± 0.0291 fold-change vs cycle 0; in assay [3], 0.72 ± 0.0193 fold-change vs cycle 0.

On to AAGGGG, for which the binding signal in assay [1] was 0.527 ± 0.0535 fold-change vs cycle 0; in assay [2], 0.628 ± 0.0342 fold-change vs cycle 0; in assay [3], 0.657 ± 0.0321 fold-change vs cycle 0.

With ATGAAT, the figures for the binding signal in assay [1], in assay [2] and in assay [3] were 3.02 ± 0.199 fold-change vs cycle 0, 2.16 ± 0.113 fold-change vs cycle 0 and 1.92 ± 0.161 fold-change vs cycle 0, respectively.

In the case of AGCAAT, the binding signal in assay [1] amounted to 1.19 ± 0.0605 fold-change vs cycle 0; in assay [2], 1.21 ± 0.0474 fold-change vs cycle 0; in assay [3] it was 1.25 ± 0.111 fold-change vs cycle 0.

On to AGAACT, for which the binding signal was 1.36 ± 0.0489 fold-change vs cycle 0 in assay [1], 1.545 ± 0.00829 fold-change vs cycle 0 in assay [2] and 1.43 ± 0.129 fold-change vs cycle 0 in assay [3].

Regarding CAGACA, the figures for the binding signal in assay [1], in assay [2] and in assay [3] were 0.66 ± 0.0364 fold-change vs cycle 0, 0.798 ± 0.012 fold-change vs cycle 0 and 0.862 ± 0.0574 fold-change vs cycle 0, respectively.

As to CTCCAG, the binding signal in assay [1] came to 0.482 ± 0.0297 fold-change vs cycle 0; in assay [2], 0.584 ± 0.0424 fold-change vs cycle 0; in assay [3], 0.667 ± 0.0339 fold-change vs cycle 0.

CCATAG: the binding signal in assay [1] was 0.841 ± 0.0326 fold-change vs cycle 0; in assay [2] it was 0.91 ± 0.0505 fold-change vs cycle 0; in assay [3], 0.94 ± 0.039 fold-change vs cycle 0.

In the case of ACAAAT, the binding signal in assay [1] worked out at 1.82 ± 0.0876 fold-change vs cycle 0; in assay [2], 1.76 ± 0.0787 fold-change vs cycle 0; in assay [3], 1.61 ± 0.106 fold-change vs cycle 0.

For the sequence CAGGAC, the figures for the binding signal in assay [1], in assay [2] and in assay [3] were 0.423 ± 0.0322 fold-change vs cycle 0, 0.487 ± 0.0192 fold-change vs cycle 0 and 0.578 ± 0.0205 fold-change vs cycle 0, respectively.

Consider ACGTGG, for which the binding signal in assay [1] was determined as 0.369 ± 0.00823 fold-change vs cycle 0; in assay [2] it was 0.462 ± 0.0221 fold-change vs cycle 0; in assay [3], 0.54 ± 0.0513 fold-change vs cycle 0.

As to CTGGTA, the binding signal in assay [1] was 0.8022 ± 0.00263 fold-change vs cycle 0; in assay [2] it was 0.908 ± 0.0333 fold-change vs cycle 0; in assay [3], 0.954 ± 0.0144 fold-change vs cycle 0.

In the case of CCAAGG, the binding signal amounted to 0.457 ± 0.0202 fold-change vs cycle 0 in assay [1], 0.535 ± 0.0059 fold-change vs cycle 0 in assay [2] and 0.642 ± 0.0371 fold-change vs cycle 0 in assay [3].

Turning to ATGGAC, the binding signal amounted to 0.777 ± 0.0185 fold-change vs cycle 0 in assay [1], 0.861 ± 0.0318 fold-change vs cycle 0 in assay [2] and 0.938 ± 0.0184 fold-change vs cycle 0 in assay [3].

Consider CTCGAA, for which the results for the binding signal in assay [1], in assay [2] and in assay [3] were 0.675 ± 0.0333 fold-change vs cycle 0, 0.763 ± 0.0367 fold-change vs cycle 0 and 0.838 ± 0.0207 fold-change vs cycle 0, respectively.

Take AGATCA: the binding signal in assay [1] was determined as 1.29 ± 0.0762 fold-change vs cycle 0; in assay [2], 1.44 ± 0.0715 fold-change vs cycle 0; in assay [3], 1.46 ± 0.0921 fold-change vs cycle 0.

With AGATTA, the binding signal came to 2.21 ± 0.147 fold-change vs cycle 0 in assay [1], 2.14 ± 0.14 fold-change vs cycle 0 in assay [2] and 1.86 ± 0.198 fold-change vs cycle 0 in assay [3].

As for ATCTGC, the binding signal in assay [1] was determined as 0.624 ± 0.0226 fold-change vs cycle 0; in assay [2], 0.711 ± 0.0187 fold-change vs cycle 0; in assay [3], 0.798 ± 0.0337 fold-change vs cycle 0.

Take CATTGC: the binding signal in assay [1] was determined as 0.645 ± 0.0305 fold-change vs cycle 0; in assay [2], 0.712 ± 0.0136 fold-change vs cycle 0; in assay [3], 0.825 ± 0.0379 fold-change vs cycle 0.

Take GGATCA: the binding signal worked out at 0.841 ± 0.0365 fold-change vs cycle 0 in assay [1], 0.972 ± 0.0131 fold-change vs cycle 0 in assay [2] and 1.03 ± 0.0289 fold-change vs cycle 0 in assay [3].

As for CTGGGA, the binding signal turned out to be 0.455 ± 0.0297 fold-change vs cycle 0 in assay [1], 0.528 ± 0.00656 fold-change vs cycle 0 in assay [2] and 0.594 ± 0.0357 fold-change vs cycle 0 in assay [3].

Consider CAAAAA, for which the binding signal in assay [1] is 1.52 ± 0.0617 fold-change vs cycle 0; in assay [2] it was 1.38 ± 0.0576 fold-change vs cycle 0; in assay [3], 1.35 ± 0.0641 fold-change vs cycle 0.

As to CTACCC, the binding signal stood at 0.454 ± 0.0263 fold-change vs cycle 0 in assay [1], 0.523 ± 0.00774 fold-change vs cycle 0 in assay [2] and 0.607 ± 0.0541 fold-change vs cycle 0 in assay [3].
